Assay results reported in the supplement of paper PMC11417369.
Over roughly 25,000 sequences, “ln(normalized median fluorescence intensity)” has its median near 9.7; the highest 2% begin near 11. What follows is part of a selection rich in the highest values, with near analogues and random picks from the rest.

tested on: PfAP2-HC AP2 domain (GST-tagged); assay: gcPBM binding intensity (ln(normalized median fluorescence intensity)); higher = stronger DNA binding
Method in brief: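 An Agilent 4 × 180k array of primer-extended double-stranded 36-bp intergenic genomic probes, with negative controls, was incubated for 1 h with GST-tagged P. falciparum DNA-binding domains expressed in E. coli. Alexa488 anti-GST antibody detected bound protein, scanned at 488 nm. Binding intensity is the highest Masliner-normalised natural-log median intensity across replicate spots of either probe orientation.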

Sequence	gcPBM binding intensity (ln)
TATATATATAAAAAAAGTACGTATTTAATAAAAATA [XGTACX_site4992]	9.88
GAAAAACAAATATATTAACACACAAACATATAAACA [CACACA_site9315]	10.2
CATATACATAAACACACACACACATAAATAAATATA [CACACA_site4864]	10.6
GATATATTTTATATATGTACATACAAGGGTAAATAT [XGTACX_site1202]	9.68
TATATATATGGACACACACACACATATATATATATA [CACACA_site6121]	11.3
TACTTTTTTCCTATTATGTTTCTTATTTTTATAAAT [XGTACX_negctrl_site561]	9.78
AACACCCAAAAACACACACACATACATACATACATA [CACACA_site4411]	10.3
TTGTTATAGAAGCATTCACACACACCCATACATACA [CACACA_site8414]	10.8
ACGTTAAAAACAAGTTGTACACAATAAATTATTCTT [XGTACX_site6321]	9.75
TATATAAACACGTACACACACATATCTGTATTTATA [CACACA_site5858]	10.4
ATGGGACAGATATATACACACATATAAATATAAATA [CACACA_site6684]	10
TTAAATAAAATAAAAACATGCACACTTTATTTTTTT [TGCATGCA_site719]	9.74
AAGAAAAAATGATGAATAGAGATCAAATCTATATAT [TGCATGCA_negctrl_site29]	9.65
ATAGACAGCGCACAAACACACAAACACGCACGCACA [CACACA_site6349]	10.2
GAAATAATTTCATATACACACATATACATACATACA [CACACA_site1358]	9.95
ATAAAATTTATATAAGCACACAAATATATATTTATA [CACACA_site9083]	9.7
TACATACACAGACACACACACATATATATATATATA [CACACA_site3557]	10.9
AAAATACACAGACACACACACATATAAATAAATATT [CACACA_site7871]	10.8
TGGGAATAAAAACACACACACACACCGATATATATA [CACACA_site5875]	11.3
ATATACTATTATGTGTGTACATAATAATTTATTATA [XGTACX_site3776]	9.75

Sequence	gcPBM binding intensity (ln)
TTTTTTTTTTTTGTAGTGCAAATTAAAAATATATGT	9.39
TAAAACATAAGAGACACACACACATATATATATATA [CACACA_site3643]	10.9
TTTATTTATTAAGAATGTACATGTATTTGTTAAATA [XGTACX_site4465]	9.4
GTATTCAAAAGTGAAACATGCAATAATATATATATA [TGCATGCA_site617]	9.63
TATAAACACCCATATAAACACACATACATACATACA [CACACA_site8791]	10.2
TTCAAAAATATATAATGTACACAAATATAAAAGAAT [XGTACX_site1944]	9.81
AATACACGCAGACACACACACACACGCACATATATA [CACACA_site6447]	10.8
AAAGCACCCAGGCACACACACAAAGGAAAAGAAAAA [CACACA_site232]	11
GCATAAGAAATAAATAGTACACACATAGACACACAC [XGTACX_site3095]	11.3
AGGATATATAAGTATACACACATATTTATATTTATA [CACACA_site6239]	9.75
ATTATTTAAATTTAACGTACGGAATAAGACATAGAT [XGTACX_site8622]	9.79
TTTCTTTTTTTTTTTTTTTCTTTTTTTTTTTTTTTC [CACACA_negctrl_site1025]	9.2
AAAAAAAAAAAAAAAAAAAAATATATATATATATAT [GTGCAC_negctrl_site426]	9.47
TACATAAATTAAAACACACACACACTAATAAAAAAA [CACACA_site8712]	11.3
AAACCGTGGGAGCACACACACACACCGACACATATA [CACACA_site4338]	10.4
AATAAAAAGGAACACACACACACACCGATATATATA [CACACA_site5895]	11.2
ATATAAAATAGACACGCACACAAAAAAAAAAAAAAA [CACACA_site3522]	10.4
TTTTATTTCAATCCACAAGGGATAAAATAAAGTTTT [CACACA_negctrl_site699]	9.3
ACATAAATTTAATACACACACAAAGAAAAAAAAAAA [CACACA_site4088]	10.9
TACATACATACATACACACACACATATATATACATA [CACACA_site853]	11

Sequence	gcPBM binding intensity (ln)
AAAATACACGCATACACACACACACGCGCACATATA [CACACA_site6448]	10.6
AAAAATAAAGGGTGTGCACACAAAAATATATATATA [CACACA_site1727]	11
CAAAAGAAGGTAAACACACACACACCCATACAAAAA [CACACA_site3765]	10.7
AAAAAAAAAAGAAACACACACATATATATATAGAAT [CACACA_site1777]	10.3
TTTTTCAGATCCTATATAGTATCATATAAATTCCAT [CACACA_negctrl_site56]	9.39
CATATATAACAATTCTCACACATAAAAAAAAAAAAT [CACACA_site4564]	9.76
ACGATGAATATGTAAAGTACGCAAATGTAACAATAT [XGTACX_site728]	9.91
AAGGATATAACATACACACACACACGGATATAAATA [CACACA_site7867]	11
TATAATAAATCAAATGCACACACACTAATAAAAAAA [CACACA_site7937]	11.3
AAATTTGGCAGACACACACACACACGCACACGCACA [CACACA_site6423]	11.5
CACCCACTAATAAACACACACATATATATATATATA [CACACA_site389]	10.4
AAAAAAAATATATATGCACACACAAAAAAACAAATT [CACACA_site8349]	10.2
GTTATAGAAGCATTCACACACACACCGACATACACA [CACACA_site4914]	10.3
AGGGTTACAAGAGGAACACACAAAAAAATAAATAAA [CACACA_site1436]	10
AAAAAAAAATTAAAAACACACATATAAATAAATATA [CACACA_site6845]	9.8
AAAAAAAACGAACACACACACATTCAATATAAAACA [CACACA_site6170]	10.5
AAAAAAAAAACAAATACACACGCACCCAAAAAAAAA [CACACA_site8166]	10.2
TACCAAAAGAAACACACACACAAAATATATAAATAT [CACACA_site1869]	10.6
CATATACATACACATACACACATACAGACATACACA [CACACA_site6919]	10.2
